# Data reported in publication PMC7862700, “An all-to-all approach to the identification of sequence-specific readers for epigenetic DNA modifications on cytosine”.
# Legend:
# Assay in all cases: DAPPL (digital affinity profiling via proximity ligation, sequencing); 10 mM Tris-HCl pH 7.5, 50 mM NaCl, 1 mM DTT, 4% glycerol, room temperature, 30 min; GST-TFs on glutathione beads, 16-mer random dsDNA library, 0.1% formaldehyde crosslink after washing; high values mean tight binding
# FLI1 = target: T1, FLI1 (Homo sapiens, UniProt Q01543 1-452); conditions: protein: recombinant; tags: N-terminal GST; dsDNA, one strand shown
# T1 sequence: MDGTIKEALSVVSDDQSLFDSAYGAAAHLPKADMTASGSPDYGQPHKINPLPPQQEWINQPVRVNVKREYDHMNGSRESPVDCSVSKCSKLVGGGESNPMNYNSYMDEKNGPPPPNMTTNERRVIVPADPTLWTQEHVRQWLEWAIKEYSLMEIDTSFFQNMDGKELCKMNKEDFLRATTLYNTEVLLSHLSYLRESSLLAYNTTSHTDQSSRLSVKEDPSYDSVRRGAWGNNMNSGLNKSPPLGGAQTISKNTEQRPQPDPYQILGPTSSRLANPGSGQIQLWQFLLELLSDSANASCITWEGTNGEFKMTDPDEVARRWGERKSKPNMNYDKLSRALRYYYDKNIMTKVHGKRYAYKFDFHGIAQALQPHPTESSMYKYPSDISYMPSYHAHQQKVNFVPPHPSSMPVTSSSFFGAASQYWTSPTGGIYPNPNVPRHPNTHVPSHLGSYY
# Procedure, shortened: (§1)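 Binding signal is given per hexamer as its read frequency for a factor divided by its frequency in the tag-only sample. GST-fused human transcription factors were expressed in yeast, captured on glutathione beads, barcoded with DNA and pooled with that sample, then incubated with 200 nmole of a 16-mer random double-stranded DNA library in Tris/NaCl/DTT/glycerol buffer for 30 min at room temperature. The pools were then washed, crosslinked, proximity-ligated, amplified by PCR and sequenced on an Illumina NextSeq500.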
# ELK1 = target: T2, ELK1 (Homo sapiens, UniProt P19419 1-428); conditions: protein: recombinant; tags: N-terminal GST; dsDNA, one strand shown
# T2 sequence: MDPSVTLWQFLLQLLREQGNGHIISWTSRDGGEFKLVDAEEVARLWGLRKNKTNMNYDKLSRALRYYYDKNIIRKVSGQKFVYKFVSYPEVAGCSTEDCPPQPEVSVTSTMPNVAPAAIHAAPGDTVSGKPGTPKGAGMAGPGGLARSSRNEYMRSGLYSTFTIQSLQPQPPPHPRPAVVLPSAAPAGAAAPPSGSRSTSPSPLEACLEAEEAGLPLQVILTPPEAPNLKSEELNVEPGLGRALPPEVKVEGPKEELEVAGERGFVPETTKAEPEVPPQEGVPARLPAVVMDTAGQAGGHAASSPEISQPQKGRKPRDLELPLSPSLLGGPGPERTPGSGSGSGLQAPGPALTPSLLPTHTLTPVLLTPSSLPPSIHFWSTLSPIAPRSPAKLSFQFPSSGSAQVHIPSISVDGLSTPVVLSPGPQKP
# Procedure, shortened: as §1
# GABPA = target: T3, GABPA (Homo sapiens, UniProt Q06546 1-454); conditions: protein: recombinant; tags: N-terminal GST; dsDNA, one strand shown
# T3 sequence: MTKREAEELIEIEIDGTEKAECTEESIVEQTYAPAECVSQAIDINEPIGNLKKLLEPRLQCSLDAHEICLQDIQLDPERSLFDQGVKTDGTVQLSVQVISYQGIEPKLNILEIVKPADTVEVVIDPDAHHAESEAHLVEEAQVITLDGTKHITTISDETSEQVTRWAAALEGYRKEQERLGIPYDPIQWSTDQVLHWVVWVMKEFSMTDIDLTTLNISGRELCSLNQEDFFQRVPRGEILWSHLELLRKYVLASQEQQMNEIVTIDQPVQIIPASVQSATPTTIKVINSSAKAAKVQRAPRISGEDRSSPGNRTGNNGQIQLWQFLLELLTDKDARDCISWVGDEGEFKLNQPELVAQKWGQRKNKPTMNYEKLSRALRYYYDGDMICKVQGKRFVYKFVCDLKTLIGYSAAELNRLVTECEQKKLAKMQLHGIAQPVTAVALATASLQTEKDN
# Procedure, shortened: as §1
# ERG = target: T4, ERG (Homo sapiens, UniProt P11308 1-479); conditions: protein: recombinant; tags: N-terminal GST; dsDNA, one strand shown
# T4 sequence: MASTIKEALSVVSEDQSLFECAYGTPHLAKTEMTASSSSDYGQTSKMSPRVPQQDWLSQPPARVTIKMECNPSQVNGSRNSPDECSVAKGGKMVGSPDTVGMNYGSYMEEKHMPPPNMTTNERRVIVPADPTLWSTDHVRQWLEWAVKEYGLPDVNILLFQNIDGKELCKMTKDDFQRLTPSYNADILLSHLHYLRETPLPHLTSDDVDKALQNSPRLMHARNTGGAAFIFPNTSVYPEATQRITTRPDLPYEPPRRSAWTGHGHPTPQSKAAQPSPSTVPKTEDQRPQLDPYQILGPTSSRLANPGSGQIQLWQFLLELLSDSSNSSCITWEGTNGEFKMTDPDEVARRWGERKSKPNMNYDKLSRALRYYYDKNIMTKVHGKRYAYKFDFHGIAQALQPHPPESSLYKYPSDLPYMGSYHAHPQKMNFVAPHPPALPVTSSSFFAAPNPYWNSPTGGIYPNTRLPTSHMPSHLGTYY
# Procedure, shortened: as §1
# ELF1 = ELF1 (Homo sapiens, UniProt P32519 1-619); conditions: protein: recombinant; tags: N-terminal GST; dsDNA, one strand shown
# Sequence of ELF1 (P32519 whole entry): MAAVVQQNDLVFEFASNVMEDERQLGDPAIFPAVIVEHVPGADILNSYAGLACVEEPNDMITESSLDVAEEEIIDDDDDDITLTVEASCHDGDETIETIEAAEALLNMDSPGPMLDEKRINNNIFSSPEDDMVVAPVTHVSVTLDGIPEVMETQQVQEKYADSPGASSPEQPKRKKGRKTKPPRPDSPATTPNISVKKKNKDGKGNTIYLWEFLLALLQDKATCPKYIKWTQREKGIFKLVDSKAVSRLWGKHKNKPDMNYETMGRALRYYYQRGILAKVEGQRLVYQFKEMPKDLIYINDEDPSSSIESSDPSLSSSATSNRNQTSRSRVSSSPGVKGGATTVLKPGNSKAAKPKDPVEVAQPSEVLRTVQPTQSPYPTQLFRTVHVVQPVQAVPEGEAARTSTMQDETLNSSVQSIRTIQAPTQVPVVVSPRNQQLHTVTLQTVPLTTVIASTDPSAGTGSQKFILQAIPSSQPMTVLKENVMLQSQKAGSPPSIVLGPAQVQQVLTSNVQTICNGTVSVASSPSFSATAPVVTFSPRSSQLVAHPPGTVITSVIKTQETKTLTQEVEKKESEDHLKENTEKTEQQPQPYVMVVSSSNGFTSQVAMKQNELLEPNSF
# Procedure, shortened: as §1
# EHF = target: T5, EHF (Homo sapiens, UniProt Q9NZC4 1-300); conditions: protein: recombinant; tags: N-terminal GST; dsDNA, one strand shown
# T5 sequence: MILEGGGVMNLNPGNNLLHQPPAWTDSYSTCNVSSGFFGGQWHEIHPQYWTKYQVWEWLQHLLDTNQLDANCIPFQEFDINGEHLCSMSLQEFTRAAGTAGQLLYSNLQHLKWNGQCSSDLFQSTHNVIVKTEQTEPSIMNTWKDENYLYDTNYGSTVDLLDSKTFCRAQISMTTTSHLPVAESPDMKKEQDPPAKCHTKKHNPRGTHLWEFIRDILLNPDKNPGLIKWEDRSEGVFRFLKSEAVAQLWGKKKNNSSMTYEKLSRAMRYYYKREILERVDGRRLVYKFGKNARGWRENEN
# Procedure, shortened: as §1
# SPI1 = SPI1 (Homo sapiens, UniProt P17947 1-270); conditions: protein: recombinant; tags: N-terminal GST; dsDNA, one strand shown
# Procedure, shortened: as §1
# SPIB = SPIB (Homo sapiens, UniProt Q01892 1-262); conditions: protein: recombinant; tags: N-terminal GST; dsDNA, one strand shown
# Sequence of SPIB (Q01892 whole entry): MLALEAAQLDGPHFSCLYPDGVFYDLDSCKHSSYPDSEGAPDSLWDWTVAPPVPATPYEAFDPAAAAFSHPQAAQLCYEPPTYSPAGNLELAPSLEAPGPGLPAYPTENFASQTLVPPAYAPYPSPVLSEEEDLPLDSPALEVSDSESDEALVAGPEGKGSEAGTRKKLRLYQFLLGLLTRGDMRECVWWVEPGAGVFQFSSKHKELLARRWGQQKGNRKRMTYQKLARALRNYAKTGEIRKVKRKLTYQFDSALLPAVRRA
# Procedure, shortened: as §1
# ELK3 = target: T6, ELK3 (Homo sapiens, UniProt P41970 1-407); conditions: protein: recombinant; tags: N-terminal GST; dsDNA, one strand shown
# T6 sequence: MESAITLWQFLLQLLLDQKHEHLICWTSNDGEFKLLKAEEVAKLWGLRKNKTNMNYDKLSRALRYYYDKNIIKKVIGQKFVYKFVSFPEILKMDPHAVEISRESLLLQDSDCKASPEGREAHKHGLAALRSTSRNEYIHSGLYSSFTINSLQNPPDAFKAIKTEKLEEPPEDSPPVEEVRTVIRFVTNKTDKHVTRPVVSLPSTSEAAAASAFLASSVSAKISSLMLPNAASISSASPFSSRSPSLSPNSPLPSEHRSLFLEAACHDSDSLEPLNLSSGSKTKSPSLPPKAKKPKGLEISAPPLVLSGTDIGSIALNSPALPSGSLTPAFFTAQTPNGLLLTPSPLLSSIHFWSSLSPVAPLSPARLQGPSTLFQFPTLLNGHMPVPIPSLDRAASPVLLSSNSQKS
# Procedure, shortened: as §1
# FEV = target: T7, FEV (Homo sapiens, UniProt Q99581 1-238); conditions: protein: recombinant; tags: N-terminal GST; dsDNA, one strand shown
# T7 sequence: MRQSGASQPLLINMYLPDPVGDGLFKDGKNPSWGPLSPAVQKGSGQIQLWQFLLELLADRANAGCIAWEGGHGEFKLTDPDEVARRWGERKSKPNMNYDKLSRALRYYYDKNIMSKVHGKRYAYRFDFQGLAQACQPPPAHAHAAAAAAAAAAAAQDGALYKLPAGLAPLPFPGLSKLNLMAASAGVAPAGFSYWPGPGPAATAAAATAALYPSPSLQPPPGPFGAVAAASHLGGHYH
# Procedure, shortened: as §1
# ETV5 = ETV5 (Homo sapiens, UniProt P41161 1-510); conditions: protein: recombinant; tags: N-terminal GST; dsDNA, one strand shown
# Sequence of ETV5 (P41161 whole entry): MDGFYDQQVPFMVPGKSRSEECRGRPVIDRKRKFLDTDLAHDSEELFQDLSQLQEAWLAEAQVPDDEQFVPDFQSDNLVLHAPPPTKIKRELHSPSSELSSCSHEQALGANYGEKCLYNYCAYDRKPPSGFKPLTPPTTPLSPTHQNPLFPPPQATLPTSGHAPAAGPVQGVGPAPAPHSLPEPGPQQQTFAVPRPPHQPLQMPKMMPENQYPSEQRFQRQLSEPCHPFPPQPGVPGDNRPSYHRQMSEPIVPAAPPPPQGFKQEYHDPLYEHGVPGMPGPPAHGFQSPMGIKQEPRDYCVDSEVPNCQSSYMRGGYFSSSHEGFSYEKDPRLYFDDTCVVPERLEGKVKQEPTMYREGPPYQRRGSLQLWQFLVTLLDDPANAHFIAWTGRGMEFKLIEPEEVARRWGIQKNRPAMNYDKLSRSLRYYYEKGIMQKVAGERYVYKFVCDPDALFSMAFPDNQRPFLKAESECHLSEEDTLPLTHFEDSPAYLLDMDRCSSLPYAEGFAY
# Procedure, shortened: as §1
# HSF1 = HSF1 (Homo sapiens, UniProt Q00613 1-529); conditions: protein: recombinant; tags: N-terminal GST; chain copies: 3; dsDNA, one strand shown
# Sequence of HSF1 (Q00613 whole entry): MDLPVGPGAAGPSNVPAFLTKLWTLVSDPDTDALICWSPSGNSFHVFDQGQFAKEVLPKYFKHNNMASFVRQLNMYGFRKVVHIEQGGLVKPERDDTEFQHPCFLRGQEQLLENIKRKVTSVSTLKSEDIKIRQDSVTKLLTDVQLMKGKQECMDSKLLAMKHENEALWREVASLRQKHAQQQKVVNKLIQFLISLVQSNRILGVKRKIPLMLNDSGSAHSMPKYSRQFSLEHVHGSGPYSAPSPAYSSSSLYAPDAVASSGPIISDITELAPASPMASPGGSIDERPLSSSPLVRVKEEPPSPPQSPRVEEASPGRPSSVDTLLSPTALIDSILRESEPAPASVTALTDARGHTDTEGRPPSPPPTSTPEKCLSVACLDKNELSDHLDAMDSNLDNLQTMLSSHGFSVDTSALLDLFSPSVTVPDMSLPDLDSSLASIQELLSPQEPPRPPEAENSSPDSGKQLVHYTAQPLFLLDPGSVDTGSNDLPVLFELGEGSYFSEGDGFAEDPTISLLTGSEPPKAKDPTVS
# Procedure, shortened: as §1
# SPIC = target: T8, SPIC (Homo sapiens, UniProt Q8N5J4 1-248); conditions: protein: recombinant; tags: N-terminal GST; dsDNA, one strand shown
# T8 sequence: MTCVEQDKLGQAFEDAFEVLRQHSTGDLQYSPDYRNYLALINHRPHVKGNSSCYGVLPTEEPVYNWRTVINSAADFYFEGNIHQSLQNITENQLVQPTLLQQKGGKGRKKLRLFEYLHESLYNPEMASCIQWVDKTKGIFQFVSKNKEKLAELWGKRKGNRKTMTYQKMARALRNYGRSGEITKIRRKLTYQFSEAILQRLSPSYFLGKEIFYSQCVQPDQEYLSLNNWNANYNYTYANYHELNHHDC
# Procedure, shortened: as §1
# ELF4 = ELF4 (Homo sapiens, UniProt Q99607 1-663); conditions: protein: recombinant; tags: N-terminal GST; dsDNA, one strand shown
# Sequence of ELF4 (Q99607 whole entry): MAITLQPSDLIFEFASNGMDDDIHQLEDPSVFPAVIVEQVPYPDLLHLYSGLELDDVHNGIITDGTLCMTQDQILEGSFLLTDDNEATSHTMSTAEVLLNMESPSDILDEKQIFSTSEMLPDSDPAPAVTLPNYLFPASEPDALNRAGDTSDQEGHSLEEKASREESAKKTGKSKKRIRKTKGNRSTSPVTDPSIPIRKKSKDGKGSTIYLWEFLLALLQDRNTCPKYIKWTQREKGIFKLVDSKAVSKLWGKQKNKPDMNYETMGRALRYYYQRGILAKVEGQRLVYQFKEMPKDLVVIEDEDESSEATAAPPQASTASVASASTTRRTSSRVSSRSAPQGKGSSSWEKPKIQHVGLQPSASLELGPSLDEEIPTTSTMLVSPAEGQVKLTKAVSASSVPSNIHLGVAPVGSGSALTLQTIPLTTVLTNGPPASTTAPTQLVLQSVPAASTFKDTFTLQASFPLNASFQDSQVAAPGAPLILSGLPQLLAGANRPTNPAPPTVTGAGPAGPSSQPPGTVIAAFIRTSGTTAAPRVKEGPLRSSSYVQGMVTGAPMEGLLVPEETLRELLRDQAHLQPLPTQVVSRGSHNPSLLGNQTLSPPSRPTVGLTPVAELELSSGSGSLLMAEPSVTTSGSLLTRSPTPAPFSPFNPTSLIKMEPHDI
# Procedure, shortened: as §1
# ELK4 = target: T9, ELK4 (Homo sapiens, UniProt P28324-2 1-405); conditions: protein: recombinant; tags: N-terminal GST; dsDNA, one strand shown
# T9 sequence: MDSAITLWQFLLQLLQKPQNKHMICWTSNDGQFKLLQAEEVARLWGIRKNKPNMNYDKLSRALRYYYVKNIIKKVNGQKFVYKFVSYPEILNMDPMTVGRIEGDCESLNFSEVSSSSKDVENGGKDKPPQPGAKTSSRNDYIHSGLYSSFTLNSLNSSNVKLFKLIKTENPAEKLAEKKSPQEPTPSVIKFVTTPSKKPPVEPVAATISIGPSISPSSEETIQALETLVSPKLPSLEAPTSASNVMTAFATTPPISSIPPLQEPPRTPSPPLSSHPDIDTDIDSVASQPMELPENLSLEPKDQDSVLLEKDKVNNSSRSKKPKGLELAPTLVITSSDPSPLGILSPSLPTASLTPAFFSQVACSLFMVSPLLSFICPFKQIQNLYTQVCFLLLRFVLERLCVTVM
# Procedure, shortened: as §1
# ETV2 = target: T10, ETV2 (Homo sapiens, UniProt O00321 1-342); conditions: protein: recombinant; tags: N-terminal GST; dsDNA, one strand shown
# T10 sequence: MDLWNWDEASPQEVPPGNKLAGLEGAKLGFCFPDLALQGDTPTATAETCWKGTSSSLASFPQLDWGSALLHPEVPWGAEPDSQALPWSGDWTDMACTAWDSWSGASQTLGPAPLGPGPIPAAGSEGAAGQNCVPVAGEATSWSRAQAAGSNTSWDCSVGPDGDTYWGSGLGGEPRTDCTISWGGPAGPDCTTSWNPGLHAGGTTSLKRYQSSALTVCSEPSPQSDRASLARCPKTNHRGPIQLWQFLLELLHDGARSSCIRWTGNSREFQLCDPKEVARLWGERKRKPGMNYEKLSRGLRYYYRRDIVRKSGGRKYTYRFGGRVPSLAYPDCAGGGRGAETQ
# Procedure, shortened: as §1
# ELF3 = target: T11, ELF3 (Homo sapiens, UniProt P78545 1-371); conditions: protein: recombinant; tags: N-terminal GST; dsDNA, one strand shown
# T11 sequence: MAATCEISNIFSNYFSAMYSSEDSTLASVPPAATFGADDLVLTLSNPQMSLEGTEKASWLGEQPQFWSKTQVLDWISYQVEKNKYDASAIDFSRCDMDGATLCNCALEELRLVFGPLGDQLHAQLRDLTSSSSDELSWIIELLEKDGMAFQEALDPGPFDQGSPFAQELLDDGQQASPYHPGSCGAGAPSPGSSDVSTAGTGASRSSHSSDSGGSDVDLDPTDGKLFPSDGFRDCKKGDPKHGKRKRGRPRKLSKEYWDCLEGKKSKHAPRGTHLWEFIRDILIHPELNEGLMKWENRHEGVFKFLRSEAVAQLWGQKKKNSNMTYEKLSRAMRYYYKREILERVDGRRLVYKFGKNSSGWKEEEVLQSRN
# Procedure, shortened: as §1
# CRX = CRX (Homo sapiens, UniProt O43186 1-299); conditions: protein: recombinant; tags: N-terminal GST; dsDNA, one strand shown
# Sequence of CRX (O43186 whole entry): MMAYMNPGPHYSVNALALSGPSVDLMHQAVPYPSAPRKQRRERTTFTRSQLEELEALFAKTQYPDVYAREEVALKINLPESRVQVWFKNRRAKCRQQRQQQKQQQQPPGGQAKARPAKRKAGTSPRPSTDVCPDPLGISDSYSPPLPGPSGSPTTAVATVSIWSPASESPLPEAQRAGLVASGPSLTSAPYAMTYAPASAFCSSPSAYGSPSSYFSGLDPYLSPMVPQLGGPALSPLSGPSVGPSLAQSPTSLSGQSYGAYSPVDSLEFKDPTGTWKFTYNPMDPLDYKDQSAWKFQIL
# Procedure, shortened: as §1
# ETV1 = ETV1 (Homo sapiens, UniProt P50549 1-477); conditions: protein: recombinant; tags: N-terminal GST; dsDNA, one strand shown
# Sequence of ETV1 (P50549 whole entry): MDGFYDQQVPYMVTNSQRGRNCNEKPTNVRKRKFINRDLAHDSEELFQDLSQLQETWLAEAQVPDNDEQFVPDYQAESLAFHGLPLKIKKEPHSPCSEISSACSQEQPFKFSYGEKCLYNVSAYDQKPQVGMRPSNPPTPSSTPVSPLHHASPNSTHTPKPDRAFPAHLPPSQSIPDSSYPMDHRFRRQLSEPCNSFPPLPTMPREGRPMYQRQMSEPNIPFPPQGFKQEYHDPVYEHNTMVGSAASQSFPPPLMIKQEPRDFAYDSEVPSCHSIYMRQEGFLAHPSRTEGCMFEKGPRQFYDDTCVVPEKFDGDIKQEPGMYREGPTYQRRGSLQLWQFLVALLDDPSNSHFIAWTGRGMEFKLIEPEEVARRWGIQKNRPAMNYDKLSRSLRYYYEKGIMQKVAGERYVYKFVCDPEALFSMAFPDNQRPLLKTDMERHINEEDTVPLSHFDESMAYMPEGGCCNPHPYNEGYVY
# Procedure, shortened: as §1
sequence,measurement,setting,value
TTGATG,binding signal,FLI1,"1.45 fold enrichment (6-mer frequency, TF over GST control)"
same,binding signal,ELK1,"1.82 fold enrichment (6-mer frequency, TF over GST control)"
same,binding signal,GABPA,"1.72 fold enrichment (6-mer frequency, TF over GST control)"
same,binding signal,ERG,"1.61 fold enrichment (6-mer frequency, TF over GST control)"
same,binding signal,ELF1,"1.64 fold enrichment (6-mer frequency, TF over GST control)"
same,binding signal,EHF,"1.65 fold enrichment (6-mer frequency, TF over GST control)"
same,binding signal,SPI1,"1.51 fold enrichment (6-mer frequency, TF over GST control)"
same,binding signal,SPIB,"1.62 fold enrichment (6-mer frequency, TF over GST control)"
same,binding signal,ELK3,"1.52 fold enrichment (6-mer frequency, TF over GST control)"
same,binding signal,FEV,"1.52 fold enrichment (6-mer frequency, TF over GST control)"
same,binding signal,ETV5,"1.73 fold enrichment (6-mer frequency, TF over GST control)"
same,binding signal,HSF1,"1.43 fold enrichment (6-mer frequency, TF over GST control)"
same,binding signal,SPIC,"1.59 fold enrichment (6-mer frequency, TF over GST control)"
same,binding signal,ELF4,"1.63 fold enrichment (6-mer frequency, TF over GST control)"
same,binding signal,ELK4,"1.52 fold enrichment (6-mer frequency, TF over GST control)"
same,binding signal,ETV2,"1.53 fold enrichment (6-mer frequency, TF over GST control)"
same,binding signal,ELF3,"1.81 fold enrichment (6-mer frequency, TF over GST control)"
same,binding signal,CRX,"1.5 fold enrichment (6-mer frequency, TF over GST control)"
same,binding signal,ETV1,"1.67 fold enrichment (6-mer frequency, TF over GST control)"
